Only some compounds are listed: those with a hit (about 2.4% of all), similar ones and a draw of the others.
FEN1 inhibitor = inhibitors of human flap endonuclease 1. P39748. Recombinant FEN1 flap cleavage, fluorescence, 15 min. Potency, µM (top dose mostly 114 µM), usual class: inhibitors. 390,000 tested, 0.35% active; note: nearly all actives have a fitted effect of over 65% in size
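FEN1 at 10 nM preincubated with compounds 15 min at room temperature, then flap DNA substrate added at 50 nM final. Signal read at 0 and 15 min; concentration-response fitted with four-parameter Hill equation.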
WRN helicase inh = blocks human WRN helicase; WRN helicase unwinding, fluorescent forked duplex, kinetic; Potency, µM (series often up to 114 µM), most hits filed as inhibitors; 360,000 tested, 0.46% active; AID 651768; note: nearly all actives have a fitted effect of over 55% in size
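Kinetic red-fluorescence monitoring (525/598 nm) tracks WRN helicase activity after 100 nM fluorophore-quencher forked duplex and 2 mM ATP are added to 20 nM enzyme pretreated 15 min at room temperature with compound.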
Pol eta inh-1 = DNA polymerase eta (human) inhibition | Q9Y253 | 390,000 tested, 1.2% active | Potency, µM (highest dose often 114 µM), most hits filed as inhibitors | recombinant Pol eta, fluorescent DNA replication assay | AID 588591
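Pol eta at 10 nM preincubated with compounds 15 min at room temperature; reaction started with fluorescent substrate (50 nM final) and read kinetically at 0 and 10 min.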
Pol kappa inh-1 = blocks human DNA polymerase kappa activity; Potency, µM (highest dose often 107 µM), usual class: inhibitors; 400,000 tested, 0.53% active; purified Pol kappa, fluorescent DNA synthesis assay, 10 min; Q9UBT6; AID 588579
Target sequence (Q9UBT6 whole entry, looked up): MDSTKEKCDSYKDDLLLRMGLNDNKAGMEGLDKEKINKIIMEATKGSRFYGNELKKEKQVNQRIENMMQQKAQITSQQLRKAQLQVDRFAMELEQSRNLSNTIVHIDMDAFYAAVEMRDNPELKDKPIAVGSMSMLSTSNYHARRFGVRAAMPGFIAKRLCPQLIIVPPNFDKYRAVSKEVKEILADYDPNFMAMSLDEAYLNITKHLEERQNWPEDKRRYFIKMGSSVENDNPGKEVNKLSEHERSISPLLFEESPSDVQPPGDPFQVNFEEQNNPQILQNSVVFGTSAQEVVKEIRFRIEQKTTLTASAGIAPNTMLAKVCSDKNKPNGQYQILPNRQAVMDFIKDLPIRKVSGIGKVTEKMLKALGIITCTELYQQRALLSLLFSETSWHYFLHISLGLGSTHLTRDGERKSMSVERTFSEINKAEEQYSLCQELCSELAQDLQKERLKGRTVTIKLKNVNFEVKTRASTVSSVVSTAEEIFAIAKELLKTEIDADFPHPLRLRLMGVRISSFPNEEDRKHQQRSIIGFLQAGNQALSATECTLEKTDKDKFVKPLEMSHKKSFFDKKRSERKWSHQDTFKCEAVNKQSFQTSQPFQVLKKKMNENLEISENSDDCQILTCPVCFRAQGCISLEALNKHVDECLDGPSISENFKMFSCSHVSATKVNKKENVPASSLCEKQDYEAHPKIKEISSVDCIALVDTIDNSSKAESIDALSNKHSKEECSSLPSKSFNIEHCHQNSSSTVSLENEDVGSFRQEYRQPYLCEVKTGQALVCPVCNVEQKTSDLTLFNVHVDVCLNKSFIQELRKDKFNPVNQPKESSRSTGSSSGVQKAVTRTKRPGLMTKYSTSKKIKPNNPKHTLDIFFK
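Enzyme at 10 nM met test compounds for 15 min at room temperature. Substrate addition (50 nM final) began the reaction, which was monitored by fluorescence at 0 and 10 min.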
Pol beta inh = DNA polymerase beta (human) inhibition; AID 485314; 340,000 tested, 1.3% active; P06746; Pol beta primer extension/strand displacement, fluorescence kinetic; Potency, µM (doses to about 114 µM), actives largely listed as inhibitors
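10 nM enzyme + cpd, 15 min RT; start with substrate 50 nM final; read 0 min and after 10 min RT. Corrected, normalized data; 4-parameter Hill curve fit.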
Pol iota inh = DNA polymerase iota (human) inhibition; Potency, µM (titrated, usually from 115 µM), hits mostly inhibitors; 390,000 tested, 1% active; Pol iota fluorescent replication assay, 10 min; Q9UNA4
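Pol iota at 10 nM preincubated 15 min with compounds at room temperature; reaction started with fluorescent substrate, 50 nM final. Fluorescence read kinetically at 0 and 10 min; buffer-only wells as negative control.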
GALK confirm = galactokinase (human) inhibition, confirmation; shares compounds with Pol eta inh-1; purified GALK, Kinase-Glo ATP depletion luminescence; Potency, µM (top dose mostly 115 µM), actives largely listed as inhibitors; 150 tested, 70% active; AID 2015
Redox cycling = redox cycling activity in phenol red-HRP assay; shares compounds with Pol eta inh-1; Phenol red-HRP H2O2 redox cycling, absorbance 600 nm; Potency, µM (top dose mostly 115 µM), actives largely listed as inhibitors; 150 tested, 40% active; AID 2035
HEK293 viability = reduces HEK-293 cell viability in GALK counter-screen. shares compounds with Pol eta inh-1. HEK-293 viability, ATP luminescence (CellTiter-Glo), 24/48 h. Potency, µM (titrated, usually from 46.1 µM), most hits filed as inhibitors. 170 tested, 10% active. AID 2547
Pol kappa inh-2 = Pol kappa (human) inhibition, cherry-pick confirmation. shares compounds with Pol eta inh-1. purified Pol-kappa, fluorescent strand-displacement substrate. Potency, µM, actives largely listed as inhibitors. 920 tested, 76% active. AID 720501
Pol eta inh-2 = Pol eta (human) inhibition, cherry-pick confirmation. 2,600 tested, 64% active. shares compounds with Pol eta inh-1. Pol eta primer extension, TAMRA/BHQ fluorescence, 10 min. AID 720502. Potency, µM, actives largely listed as inhibitors
A number is an active result; - = inactive; ? = inconclusive; . = not tested or not shown; [ ] = remark or other dose. Calls come from the whole dose curve; as a rule, active = well fitted curve in the direction sought with a large enough effect; inconclusive = small, poorly fitted or top-dose-only effect, or another doubt; inactive = no such curve, though single readings can be large; an effect the other way counts as inactive or inconclusive.

SMILES	FEN1 inhibitor	WRN helicase inh	Pol eta inh-1	Pol kappa inh-1	Pol beta inh	Pol iota inh	Pol eta inh-2	others
COc1cc(C2C(C#N)=C(N)OC3=C2C(=O)CC(C)(C)C3)cc2c1OCO2 (configuration not stated)	-	?	?	?	.	25µM	?
CC(=O)NCCNC(=O)c1ccc(CSc2ccc(Cl)cc2)cc1	-	-	-	-	-	-	.
Cc1cccc(OCC(=O)OCc2cc(=O)n3nc(-c4cccs4)sc3n2)c1	-	.	?	?	25µM	?	?
O=C(Nc1cccnc1)c1cccc(-c2cc3ccccc3oc2=O)c1	-	-	-	-	?	-	.
CCOc1ccccc1NC(=O)C1CCCN1S(=O)(=O)c1ccc2nc(-c3ccccc3)[nH]c2c1 (configuration not stated)	-	.	-	-	?	?	.
O=C(c1cccc(F)c1)N1CCC[C@@]2(CCN(Cc3nccs3)C2)C1	.	.	.	-	.	.	.
CNc1ccccc1	-	-	-	-	.	-	.
O=C(Nc1ccc(Br)cc1Cl)c1cnccn1	-	?	40µM	-	-	?	76
Cc1ccc(C)n1-c1cccc(-c2nn[nH]n2)c1	.	.	.	.	.	.	?
O=C(CSc1ccncc1)Nc1ccc(S(=O)(=O)Nc2nccs2)cc1	?	-	18µM	?	-	28µM	48
CCOC(=O)c1sc(NC(=O)c2nc(SC)ncc2Cl)c(C(=O)OCC)c1C	-	.	-	-	-	-	.
CCC(=O)c1ccc(OCC(=O)Nc2nc(-c3cccnc3)cs2)cc1	-	?	12.6µM	-	.	12.6µM	67.5
COc1ccc2oc(=Nc3ccc(C(=O)O)cc3)c(C(=O)NCc3ccco3)cc2c1	-	-	-	-	-	-	.
COc1ccc(CNS(=O)(=O)c2ccc3c(c2)NC(=O)C(C)C(=O)N3)cc1 (configuration not stated)	-	.	-	-	-	-	.
COc1cc2c(cc1OC)-c1cc(Nc3ccc(C(=O)O)cc3)nc(=O)n1CC2	-	?	35µM	-	?	?	?
Cc1ccccc1/C=N/n1c(-c2cc(-c3ccccc3)n[nH]2)n[nH]c1=S	-	-	-	-	?	-	.
S=c1[nH]nc(Cc2sc(-c3ccccc3)nc2-c2ccccc2)o1	-	-	-	-	-	-	.	GALK confirm=33µM;Redox cycling=-;HEK293 viability=-
NS(=O)(=O)c1ccc(-c2ccc(/C=N/Nc3ccc(C(=O)O)cc3)o2)cc1	?	-	28.2µM	?	-	50.1µM	?
O=C(O)c1cc(-c2ccco2)nc2cc3ccccc3cc12	-	?	20µM	79µM	11µM	?	76
CC1C(=O)Nc2ccc(S(=O)(=O)NCc3ccc(N(C)C)cc3)cc2NC1=O (configuration not stated)	-	.	?	-	-	-	?
Cc1ccc(C2NC(=S)N3C(c4ccc(C)cc4)NC(=S)N23)cc1 (configuration not stated)	.	-	-	.	.	.	.
COc1cc(/C=C2/C(=O)NN(c3ccc(Cl)c(Cl)c3)C2=O)cc([N+](=O)[O-])c1O	?	50µM	20µM	-	20µM	18µM	30	GALK confirm=33µM;Redox cycling=-;HEK293 viability=-
Cc1ccc(S(=O)(=O)/N=C2/NC(=O)/C(=C/c3cc([N+](=O)[O-])ccc3O)S2)cc1	?	?	28.2µM	?	-	28.2µM	.	Pol kappa inh-2=?
O=C(NC1CCCC1)c1ccc2c(c1)N(Cc1ccc(F)cc1)C(=O)c1ccccc1S2	-	.	-	-	-	-	.
O=C(Cc1ccc(F)cc1)N(c1ccccc1)C1C=CS(=O)(=O)C1 (configuration not stated)	-	-	-	-	-	-	.
SMILES	FEN1 inhibitor	WRN helicase inh	Pol eta inh-1	Pol kappa inh-1	Pol beta inh	Pol iota inh	Pol eta inh-2	others
COc1ccc(CC(N)C(=O)N[C@H]2[C@@H](O)[C@H](n3cnc4c(N(C)C)ncnc43)O[C@@H]2CO)cc1 (some centres not stated)	.	.	.	-	.	.	.
N#Cc1ccc(Cl)cc1NC(=O)CN1C(=O)C(=O)N(CCC2=CCCCC2)C1=O	.	-	-	.	.	.	.
COc1cc(Cl)c(C)cc1NC(=O)CSc1sc2c(O)cc(=O)[nH]c2c1C#N	?	-[11.6 µM]	28.2µM	-	?	?	60.1	Pol kappa inh-2=18.9
COc1cc(/C=C(/C#N)C(=O)Nc2ccccc2)c(Br)cc1OCc1ccc(C(=O)O)cc1	-	?	79µM	-	-	?	?
CCn1c(C)c(C)c2cc(C(=O)NCC(C)c3ccccc3)ccc21 (configuration not stated)	-	.	-	-	-	?	.
COC(=O)C1C2C=CC3(CN(c4cccc(C)c4)C(=O)C13)O2 (configuration not stated)	-	?	35µM	-	-	?	?
O=C(Nc1scc(-c2ccc(F)cc2)c1C(=O)O)c1ccco1	-	-	-	-	-	?	.
CC(C)(C)c1ccc(-n2ncc3c2CCCC3NC(=O)c2ccco2)cc1 (configuration not stated)	.	-	-	.	.	.	.
Cc1c(C(=O)N2CCCC2)oc2ccc(Br)cc12	-	-[11.6 µM]	50µM	-	?	?	?
CCOc1cc(/C=C2\SC(=O)N(CC(=O)Nc3ccccc3F)C2=O)cc([N+](=O)[O-])c1O	50.1µM	-	?	-	-	11.2µM	.	Pol kappa inh-2=?
O=C(NCc1ccccc1)c1ccc2c(=O)[nH]c3c(C(=O)NCC4CCCO4)sc(=S)n3c2c1 (configuration not stated)	-	?	?	-	?	-	?
Cc1c(N=C2C=C(Br)C(=O)C(Br)=C2)c(=O)n(-c2ccccc2)n1C	?	-[11.6 µM]	?	79µM	40µM	4µM	60
COc1ccccc1N1CCN(CC2CN3C(=O)N(C)c4ccccc4C3=N2)CC1 (configuration not stated)	.	.	.	-[19.4 µM]	.	.	.
CC(=O)OCC1=C(C(=O)O)N2C(=O)C(NC(=O)Cn3nc(C(F)F)c(Cl)c3C)C2SC1 (configuration not stated)	-	-[11.6 µM]	20µM	50µM	28µM	?	60
O=C(O)c1ccccc1C(=O)c1ccc2oc(=O)[nH]c2c1	-	-[11.6 µM]	22.4µM	?	.	?	37.9	Pol kappa inh-2=?

Assay outcomes from PubChem BioAssay.
